Bioassay records: PubChem BioAssay, National Center for Advancing Translational Sciences (NCATS)
Sampled rows, rich in hits. Any-hit rate of the full collection: about 3%.
GCN5L2 inh: inhibitors of human GCN5L2 histone acetyltransferase; Q92830; GCN5L2 HAT assay, ThioGlo1 CoA-SH fluorescence; Potency, µM (titrated, usually from 58.9 µM), for the others: at the highest dose activity change, negative = inhibition, hits mostly inhibitors; actives 0.21% (n = 390,000); note: % is set by controls: 0 for no effect and ±100 for the full control effect
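Enzyme at 20nM final was mixed with library compounds for 15 min at room temperature. Peptide H3(1-25) at 75uM, acetyl-CoA at 70uM and ThioGlo1 at 50uM were then added. Plates were read immediately and after 20 min (Ex340nm/Em540nm).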
USP1-UAF1 inh: inhibitors of human USP1/UAF1 deubiquitinase. actives 0.23% (n = 390,000). recombinant USP1/UAF1, Ub-Rhodamine cleavage fluorescence. O94782. Potency, µM (highest dose often 57.1 µM), inactives show at the highest dose activity change, negative = inhibition, hits mostly inhibitors; note: % is set by controls: 0 for no effect and ±100 for the full control effect; nearly all actives have a fitted effect of over 60% in size
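Step one: compound is pinned into 1nM USP1/UAF1 in HEPES pH 7.8 buffer with TCEP. Step two: 15 min room-temperature incubation. Step three: Ub-Rho (150nM final) starts cleavage, tracked by fluorescence over six one-minute reads.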
PLK1 PBD inh: blocks phosphopeptide binding to human PLK1 polo-box domain; P53350; Plk1 PBD binding of FITC phosphopeptide, fluorescence polarization; Potency, µM, for the others: max response, negative = inhibition, usual class: inhibitors; actives 2.8% (n = 360,000); note: series mostly up to about 57 µM; % is set by controls: 0 for no effect and ±100 for the full control effect; nearly all actives have a fitted effect of over 65% in size
Target sequence (P53350 whole entry, looked up, the tested form may be a part): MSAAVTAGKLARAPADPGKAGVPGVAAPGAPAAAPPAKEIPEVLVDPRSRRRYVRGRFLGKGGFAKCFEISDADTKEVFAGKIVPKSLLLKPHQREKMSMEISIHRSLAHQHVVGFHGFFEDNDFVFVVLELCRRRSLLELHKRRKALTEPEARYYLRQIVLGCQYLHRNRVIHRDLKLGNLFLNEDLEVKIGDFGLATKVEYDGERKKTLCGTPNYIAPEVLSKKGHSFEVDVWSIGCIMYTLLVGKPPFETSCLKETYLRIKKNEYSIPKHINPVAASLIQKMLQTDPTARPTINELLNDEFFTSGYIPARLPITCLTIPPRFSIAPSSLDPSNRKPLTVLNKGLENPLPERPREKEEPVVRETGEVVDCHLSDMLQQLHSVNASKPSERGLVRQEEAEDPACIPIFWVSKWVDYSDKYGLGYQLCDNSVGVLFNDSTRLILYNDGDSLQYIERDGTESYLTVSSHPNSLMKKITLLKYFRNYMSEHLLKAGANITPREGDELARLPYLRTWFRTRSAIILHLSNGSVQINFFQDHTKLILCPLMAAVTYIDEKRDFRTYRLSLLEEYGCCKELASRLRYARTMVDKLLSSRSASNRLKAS
PTAP TSG101 blk: blocks PTAP/TSG101 interaction to inhibit HIV-1 budding | Fluorescence polarization, FITC-PTAP peptide / Tsg101 binding | Potency, µM (titrated, usually from 115 µM), for the others: at the highest dose activity change, negative = inhibition, usual class: inhibitors | 340,000 tested, under 10 active; active = well fitted inhibition curve with a large enough effect in the main read-out, with a control signal flat, not every such curve was filed as active; inconclusive = small, poorly fitted or top-dose-only effect, or effect the other way, or a change in a side signal; inactive = no such curve, though single readings can be large or run the other way; note: % of control where 0% means no effect
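FP read-out: FITC-PTAP peptide, 50 nM final, binding Tsg101 binding domain, 10 uM final; 20 min, r.t.; 10 mM HEPES pH 7.5, 0.15 M NaCl, 0.01% Tween 20, 3 mM EDTA, 0.1 mM TCEP.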
VDR inhibitor: inhibitors of human vitamin D receptor; Potency, µM, for inactives: max response, negative = inhibition, most hits filed as inhibitors; P11473; actives 0.93% (n = 400,000); VDR-SRC2-3 peptide fluorescence polarization, 2 h; note: % is set by controls: 0 for no effect and ±100 for the full control effect
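After 23 nl compound addition and a short centrifugation, plates sat for 2 hours at ambient temperature; polarization of fluorescence then indicated loss of VDR binding to peptide SRC2-3.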
* = called active by the depositor; ? = inconclusive; · = no result shown; [ ] = dose if it differs, or a comment. Unless noted, calls come from the whole dose curve; as a rule, active = well fitted curve in the direction sought with a large enough effect; inconclusive = small, poorly fitted or top-dose-only effect, or another doubt; inactive = no such curve, though single readings can be large; an effect the other way counts as inactive or inconclusive. Potency is the fitted concentration of half-maximal effect.

SMILES | GCN5L2 inh | USP1-UAF1 inh | PLK1 PBD inh | PTAP TSG101 blk | VDR inhibitor
Cn1nnnc1SCC(=O)NC(=O)Cc1ccccc1 | 1% | -23% | 3µM* | 1% | -30%
O=C(OCc1cnc(Cl)s1)c1ccccc1Cl | -12% | -5% | -15% | -2% | 3%
COc1ccccc1-n1cnnc1SCC(=O)c1c[nH]c2ccccc12 | -6% | -21% | 27µM* | -9% | ?
Cc1c(NC(=O)C23CC4CC(CC(C)(C4)C2)C3)c(=O)n(-c2ccccc2)n1C | 20µM* | -12% | -1% | -3% | 10%
CCOc1c2ccc(C(=O)N[C@H](C)C3CCCCC3)cc2nn1CC | 0.89µM* | 20% | -18% | 1% | -26%
O=c1c2c([N+](=O)[O-])cc([N+](=O)[O-])cc2sn1Cc1ccccc1 | 1.3µM* | -18% | 0.75µM* | 3% | 22µM*
Cc1cccnc1NC(=O)Nc1cccc(F)c1 | · | 3% | -19% | · | ·
Cc1ccc(C(=O)N/C(=C/c2ccccc2F)C(=O)NCCCn2ccnc2)cc1 | -24% | -14% | 27µM* | -2% | -9%
COc1ccc(NC(=O)[C@@H]2[C@@H]3C(=O)N(C4CCCCC4)C(=O)[C@@H]3C3c4ccccc4C=CN32)cc1 (stereo partly specified) | -11% | 32µM* | 12% | -5% | -1%
O=C(Nc1ccccc1Sc1ccccc1)c1cnn2c1NC(=C1CC1)C=C2C(F)F | · | · | · | · | -11%
NCCc1c(C(=O)O)[nH]c2ccc([N+](=O)[O-])cc12 | -6% | -28% | 21µM* | -3% | ?
O=C(/C=C/c1ccco1)Oc1ccc(C(=S)N2CCOCC2)cc1 | -14% | ? | 12µM* | -5% | ?
COc1ccc(S(=O)(=O)NCc2ccc(C(=O)N3CCc4ccccc4C3)cc2)cc1 | 0% | -15% | -10% | -5% | 2%
COc1cccc(CC(=O)Nc2ccc3nc(N4CCC(C)CC4)cc(C)c3c2)c1 | -17% | ? | · | · | -8%
C=CCn1c(SCC(=O)NC2CC2)nc2sc(CC)cc2c1=O | -5% | -21% | 27µM* | -3% | -21%
COc1ccc(NC2=C(Cl)C(=O)N(c3ccccc3)C2=O)c(OC)c1 | -1% | -20% | ? | -5% | -9%
O=C(O)c1cccc(N/N=C/c2cc(Br)cc(Br)c2O)c1 | -10% | -15% | 24µM* | -9% | -26%
O=C(COc1ccccc1F)NC12CC3CC(CC(C3)C1)C2 | -4% | -11% | 30µM* | -2% | ?
O=C(O)c1ccccc1Nc1ccccc1C(=O)O | -15% | -9% | -8% | -5% | -5%
O=c1c2ccccc2c(-c2cccc(C(F)(F)F)c2)nn1-c1ccccc1 | -10% | -7% | 4% | -1% | 8%
CC(=O)NNC(=O)CN1C(=O)/C(=C/c2ccccc2)SC1=S | 18% | -18% | -11% | -4% | -1%
CC(C)c1nnc(NC(=O)c2nc(SCc3ccc(F)cc3)ncc2Cl)s1 | -11% | -12% | · | · | 0%
CCc1ccc(NC(=S)Nc2cc(C(=O)O)ccc2N2CC3CC(C2)c2cccc(=O)n2C3)cc1 (stereo unspecified) | -6% | -12% | -21% | -2% | ?
CCOc1ccc(C(=O)NC(=S)Nc2ccccc2N2CCOCC2)cc1Br | -6% | -7% | 1% | -6% | -21%
Cc1ccsc1C(=O)N1CCC1(C)C(=O)NCc1cccnc1 (stereo unspecified) | · | · | 10% | · | ·
SMILES | GCN5L2 inh | USP1-UAF1 inh | PLK1 PBD inh | PTAP TSG101 blk | VDR inhibitor
CCOc1ccc(C(=O)Nc2ccc(CN3CCOCC3)cc2)cc1Br | -12% | -9% | 30µM* | -1% | -10%
CCOC(=O)NNc1ccccc1 | ? | -11% | -12% | -11% | -24%
N#C/C(=C\c1cc(Br)c(O)c(Br)c1)c1nc2ccccc2c(=O)[nH]1 | -3% | 28µM* | · | · | -12%
CC1CCN(C(=O)CCc2nnc3ccc(N4CCC5(CC4)OCCO5)nn23)CC1 | -3% | -7% | -8% | -3% | -2%
CCN(CC)S(=O)(=O)c1ccc(-c2csc(C)n2)cc1 | -2% | -18% | 9.5µM* | -6% | 22µM*
O=S(=O)(NCCCCCNS(=O)(=O)c1ccccc1)c1ccccc1 | -2% | 0% | 30µM* | -4% | -22%
CCOC(=O)C1CCN(S(=O)(=O)c2ccc3c(c2)CCN3C(=O)C2CCC2)CC1 | -8% | -20% | 27µM* | -4% | ?
CCOc1ccc(-c2nn[nH]n2)cc1 | -8% | -19% | 27µM* | -6% | ?
CCOc1ccc(NC(=O)CN2CCN(CC(=O)c3ccc(OCC)cc3)CC2)cc1 | 1% | -22% | -10% | -4% | 9%
O=C1C(c2[nH]c3ccc(S(=O)(=O)O)cc3c2O)=Nc2ccc(S(=O)(=O)O)cc21 | 9% | · | · | · | ?
CC(C)CC(=O)Nc1ncc([N+](=O)[O-])s1 | -2% | -20% | 11µM* | 2% | -26%
CCOCC(=O)Nc1nnc(COc2ccc(Cl)cc2)s1 | -9% | -6% | 6.7µM* | -9% | 79µM*
Cc1ccc(Cn2c(CN3CCN(c4cccc(Cl)c4)CC3)nc3c2c(=O)n(C)c(=O)n3C)cc1 | -8% | -17% | · | · | 6%
CC1(C)CC(=O)C2=C(C1)Nc1ccccc1NC2c1ccc([N+](=O)[O-])cc1 (stereo unspecified) | · | -15% | -16% | 2% | 1%
CC1(C)CC(=O)C=C(OC(=O)c2ccc(Cl)cc2)C1 | 1% | -11% | 12µM* | -1% | 16%
Cc1c(Cl)cccc1NC(=O)CSc1nc(=O)n(Cc2cccnc2)c2c1CCC2 | -4% | -13% | · | · | 2%
COc1ccccc1CNC(=O)CCc1nnc2ccc(NCCCN3CCCC3=O)nn12 | -3% | -19% | 21µM* | -1% | -9%
Cc1c(C)c2cc3c(c(C)c2oc1=O)OCN(CCc1ccc(F)cc1)C3 | -16% | -15% | · | · | -6%
CC(C(=O)N1CCN(C=O)CC1)N1C(=O)c2ccccc2C1=O (stereo unspecified) | -8% | -20% | 19µM* | -5% | -15%
COc1ccccc1/C=C/c1nc(S(=O)(=O)c2ccccc2)c(NCCN(C)C)o1 | -8% | 5% | 30µM* | -6% | ?
Fc1ccc(C(Nc2ccccn2)c2c[nH]c3ccccc23)cc1 (stereo unspecified) | -3% | -12% | 8.4µM* | -1% | -16%
Cc1cc2ccccc2c(=O)[nH]1 | -6% | -6% | -3% | -8% | 19%
CC(=O)c1nnn(-c2ccc([N+](=O)[O-])cc2C)c1C | -7% | -5% | 24µM* | -5% | -8%
COc1ccc(OCCCC(=O)Nc2nc(-c3ccccn3)cs2)cc1 | -18% | -29% | 27µM* | 0% | -8%
